KB-3-1 tox: kills parental KB-3-1 adenocarcinoma cells | 400,000 compounds, 1.4% hits | Potency, µM (series often up to 46.1 µM), usual class: cytotoxic | KB-3-1 viability, CellTiter-Glo ATP luminescence, 72 h; note: nearly all actives have a fitted effect of over 60% in size
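Cells are dispensed, compounds pinned in, plates held at 37 °C for 72 h, then CellTiter-Glo is added and luminescence read after 10 minutes. Cell line: parental KB-3-1 in phenol-red-free DMEM, 10% FBS.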
DT40 TDP1 no CPT: qHTS for Inhibitors of human tyrosyl-DNA phosphodiesterase 1 (TDP1): qHTS in cells in absence of CPT | DT40 Tdp1-/- hTDP1 cells, no CPT, ATP luminescence, 48 h | Potency, µM (top dose mostly 46.2 µM), for inactives: at the top dose activity change, negative = growth inhibition, usual class: inhibitors | 420,000 compounds, 15% hits; note: nearly all actives have a fitted effect of over 55% in size
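Stably hTDP1-transfected Tdp1-null chicken DT40 cells were treated with library compounds minus camptothecin and grown for at least 48 hr at 37 °C, after which cellular ATP was quantified by luminescence.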
TDP1 cell CPT: growth inhibition of DT40 Tdp1-/-;hTDP1 cells with camptothecin (screen for TDP1 inhibitors); 420,000 compounds, 12% hits; AID 686979; Potency, µM (series often up to 46.2 µM), for inactives: top-dose activity change, negative = growth inhibition, hits mostly inhibitors; chicken DT40 Tdp1-/-;hTDP1 cells + 20 nM CPT, ATP luminescence, 48 h; note: nearly all actives have a fitted effect of over 55% in size
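Chicken DT40 Tdp1-/- cells complemented with human TDP1, 400 cells/well, exposed to compounds plus 20 nM camptothecin for at least 48 h at 37 C; viability read as ATP content by CellTiter-Glo luminescence.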
HT1080 IDH1KD tx: HT-1080 IDH1 knockdown cell toxicity (counter line); HT-1080 IDH1 knockdown viability, ATP luminescence, 48 h; Potency, µM (doses to about 46.1 µM), without a hit: top-dose activity, negative = toxicity, usual class: cytotoxic; 360,000 compounds, 2% hits;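 note: 0% = DMSO wells and -100% = cell-free medium wells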
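Luminescent ATP read-out (CellTiter-Glo, 10 min at room temperature) after 48 h compound exposure at 37 °C gave viability of IDH1-knockdown HT-1080 cells. Activity was normalised to DMSO and cell-free wells, then fitted as concentration-response curves.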
KB-V1 MDR tox: KB-V1 MDR subline cytotoxicity; Potency, µM (titrated, usually from 46.1 µM), usual class: cytotoxic; KB-V1 MDR cells viability, CellTiter-Glo, 72 h; 400,000 compounds, 3.4% hits; AID 1347076; note: nearly all actives have a fitted effect of over 60% in size
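Drug-selected KB-V1 cells, grown in DMEM lacking phenol red with 10% FBS, receive compound titrations; after three days at 37 degrees C, surviving cell ATP is quantified by CellTiter-Glo luminescence and responses normalized and curve-fitted.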
HT1080NT lethal: kills 2HG-producing HT-1080-NT fibrosarcoma cells | HT-1080-NT fibrosarcoma viability, CellTiter-Glo ATP luminescence, 48 h | AID 686970 | 360,000 compounds, 1.6% hits | Potency, µM (titrated, usually from 46.1 µM), for inactives: at the top dose activity, negative = less viability, hits mostly cytotoxic;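 note: NT is the 2HG producing partner of a matched IDH1 knockdown line; 0% = DMSO-treated cells and -100% = media-only wells without cells; nearly all actives have a fitted effect of over 55% in size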
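Viability of the 2HG-overproducing fibrosarcoma line after 48 hours of compound exposure at 37 degrees C was determined by luminescence with CellTiter-Glo, and concentration-effect curves were then fitted and categorized.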
Active calls of the source: *; i = inactive; ? = inconclusive; . = not tested or not shown; [ ] = another dose, or the depositor's remark. Shown are actives, neighbours in structure and some others; about 19% of the full set was active somewhere. Calls come from the whole dose curve; as a rule, active = well fitted curve in the direction sought with a large enough effect; inconclusive = small, poorly fitted or top-dose-only effect, or another doubt; inactive = no such curve, though single readings can be large; an effect the other way counts as inactive or inconclusive. Unless noted, % is set by controls: 0 for no effect and ±100 for the full control effect; potency is the fitted concentration of half-maximal effect.

SMILES	KB-3-1 tox	DT40 TDP1 no CPT	TDP1 cell CPT	HT1080 IDH1KD tx	KB-V1 MDR tox	HT1080NT lethal
S=C(NCc1ccccc1)Nc1ccc2ccccc2c1	i	2%	10%	0%	i	0%
C/C=C(\C)CN1CCN(c2ccc(C)cc2)CC1	i	-28%	2%	4%	i	10%
Cc1csc(NC(C)c2nc3cc(C(F)(F)F)ccc3n2CCCO)n1 (stereo unspecified)	i	?	-18%	-8%	i	0%
Cc1ccccc1C(=O)N1CCN(CCNC(=O)C(=O)Nc2ccc(Br)cc2)CC1	i	?	15µM*	-3%	?	0%
Cc1ccc(C)c(N2CCN(C(=O)CCS(=O)(=O)c3cc4c(cc3Cl)NC(=O)CO4)CC2)c1	?	.	.	.	16µM*	.
CC(C)Sc1nnc(Cn2c(=O)sc3ccccc32)n1-c1ccccc1	i	?	?	6%	i	14%
O=C(CNC(=O)c1ccccc1F)NCC(c1cccs1)N1CCOCC1 (stereo unspecified)	i	-7%	-6%	-1%	i	1%
O=c1[nH]c2cc([N+](=O)[O-])ccc2c2ccc([N+](=O)[O-])cc12	i	15µM*	9.2µM*	18%	i	16%
O=C(CN1CCN(C(=O)c2ccco2)CC1)Nc1ccccc1	i	-12%	11%	1%	i	9%
COc1ccc(-c2nc(CCNC(=O)c3cc(OC)c(OC)c(OC)c3)cs2)cc1	.	13µM*	13µM*	.	.	.
OC[C@@H]1CN(Cc2cccc3ccccc23)C[C@H](n2cnc3c(NCc4ccco4)ncnc32)O1	i	21µM*	21µM*	?	?	?
CCOC(=O)c1c(C)[nH]c(C)c1S(=O)(=O)N1CCC(C(=O)NCc2ccccc2Cl)CC1	i	-12%	-23%	.	i	.
Cc1cc(CSc2ccccc2)ccc1NC(=O)c1ccc(C)c([N+](=O)[O-])c1	i	18µM*	-14%	3%	i	2%
CCCNC(=O)C1(C)CCN(C(=O)c2ccc(OC)cc2OC)C1 (stereo unspecified)	i	1%	-10%	0%	i	17%
CCOc1ccc(-c2cc(CCCC(=O)NCc3ccco3)no2)cc1	i	21µM*	?	6%	i	9%
C(=C\c1ccc2ccccc2n1)/c1ccc2ccccc2n1	?	?	13µM*	.	?	.
O=c1c2oc3ccccc3c2n(Cc2ccccc2Cl)c(=O)n1Cc1ccc2c(c1)OCO2	.	?	-2%	.	.	.
COc1ccc(C(C)(O)c2nc(-c3cccc(C#N)c3)cs2)cc1 (stereo unspecified)	?	21µM*	13µM*	?	i	-22%
CN(C)c1ccc(/C=C(\NC(=O)c2ccccc2)C(=O)NCCN2CCOCC2)cc1	i	-4%	-3%	9%	i	15%
O=C(CCn1c(=O)c2cccn2c2cccnc21)NCc1ccc(F)cc1	.	-20%	9%	.	.	.
CCOC(=O)c1ccc2nc(Nc3nc4ccc(F)cc4s3)sc2c1	i	?	-22%	0%	?	0%
Cc1c(-c2ccc(Cl)cc2)noc1C1CCN(CCc2ccccc2)CC1	.	15µM*	?	.	.	.
COc1ccc(C(NC(=O)C2CCN(C/C=C/c3ccc(OC(C)=O)c(OC)c3)CC2)c2ccccn2)cc1 (stereo unspecified)	i	21µM*	?	?	i	?
O=C(O)[C@H](O)[C@@H](O)[C@H](O[C@@H]1O[C@H](CO)[C@H](O)[C@H](O)[C@H]1O)[C@H](O)CO	.	3%[21.1 µM]	-1%[21.1 µM]	.	.	.
Oc1ccc2ccccc2c1N=Nc1ccccn1	?	0.58µM*	0.65µM*	?	?	?
SMILES	KB-3-1 tox	DT40 TDP1 no CPT	TDP1 cell CPT	HT1080 IDH1KD tx	KB-V1 MDR tox	HT1080NT lethal
O=C(Nc1ccc(F)cc1F)c1cc(S(=O)(=O)N2CCCCC2)c[nH]1	18µM*	.	.	.	?	.
O=C(Nc1cccc2ccccc12)c1cccc([N+](=O)[O-])c1	i	-13%	-6%	9%	i	0%
CC(Oc1ccc(F)cc1)C(=O)Nc1cc(S(=O)(=O)N2CCOCC2)ccc1N1CCCCC1 (stereo unspecified)	i	16µM*	?	-15%	?	-4%
CCc1ccc(S(=O)(=O)N2CCCC(N3CCN(c4ccc(OC)cc4)CC3)C2)cc1 (stereo unspecified)	i	?	?	4%	i	4%
Cc1ccccc1NC(=S)Nc1ccc2[nH]c(=O)[nH]c2c1	i	15%	-6%	5%	i	-1%
Cc1noc(C)c1C(=O)Nc1nc(C23CC4CC(CC(C4)C2)C3)cs1	i	18µM*	?	-5%	i	2%[9.24 µM]
CCOC(=O)N1CCc2c(sc3c2c(=O)n(CCc2ccccc2)c(=O)n3Cc2ccc(C)cc2C)C1	.	23µM*	?	.	.	.
COc1ccccc1OCCn1cc(/C=N/NC(=O)c2ccncc2)c2ccccc21	i	18µM*	-28%	-13%	i	-26%
Cc1ccc(S(=O)(=O)N2CCCCC2)cc1C(=O)OC(C)C(=O)NC1CCCCC1C (stereo unspecified)	i	?	?	-5%	?	-6%
Nn1c(Cc2cccc3ccccc23)nnc1SCc1ccccc1	i	?	?	3%	16µM*	6%
O=C(C1CCCN(S(=O)(=O)c2cccc3nsnc23)C1)N1CCCCCC1 (stereo unspecified)	i	?	-25%	1%	i	14%
COc1ccc(-c2noc(-c3ccc(NCCc4ccccc4)c([N+](=O)[O-])c3)n2)cc1OC	i	-20%	-18%	.	i	.

Screening results deposited in PubChem by National Center for Advancing Translational Sciences (NCATS).
